# In PubChem BioAssay AID1159580 (chemical genetic matrix, 2015):
# Several values for one entry are separate records, joined by “and”; a condition that tells them apart may be missing. Equal entries are not always repeated. Among all 5,500 compounds or so, about 2,000 (36%) were called active. Roughly 18% stayed inconclusive and do not appear here. No stated cut-off is given here; in the data, active means normalized growth mostly below about 0.91 (no sharp cut-off); inconclusive means no clear call, values can overlap the other calls; inactive means mostly above about 0.92. The list shows a part of the results.
# Test: chemical genetic growth profiling, strain panel (AID 1159580);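 further: tested at 20 µM; growth read once vehicle control cultures reached saturation at 30 °C; 1 = growth at the plate median or of vehicle wells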
# Conditions: S. cerevisiae deletion strains, growth OD
smiles,measurement,setting,value
COc1ccc(-c2cc(=O)c3ccccc3o2)cc1,normalized growth,"locus YAL013W, strain DEP1, stronger effect = lower value",0.682 (active)
same,normalized growth,"locus YAL021C, strain ccr4, stronger effect = lower value",0.888 (active)
same,normalized growth,"locus YAL026C, strain drs2, stronger effect = lower value",0.828 (active)
same,normalized growth,"locus YAL030W, strain snc1, stronger effect = lower value",0.905 (active)
same,normalized growth,"locus YBL061C, strain skt5, stronger effect = lower value",0.869 (active)
same,normalized growth,"locus YBR009C, strain hhf1, stronger effect = lower value",0.725 (active)
same,normalized growth,"locus YBR021W, strain FUR4, stronger effect = lower value",0.949 (inactive)
same,normalized growth,"locus YBR023C, strain chs3, stronger effect = lower value",0.811 (active)
same,normalized growth,"locus YBR171W, strain sec66, stronger effect = lower value",0.869 (active)
same,normalized growth,"locus YBR229C, strain ROT2, stronger effect = lower value",0.932 (inactive)
same,normalized growth,"locus YBR231C, strain swc5, stronger effect = lower value",0.857 (active)
same,normalized growth,"locus YBR279W, strain paf1, stronger effect = lower value",0.881 (active)
same,normalized growth,"locus YCL011C, strain gbp2, stronger effect = lower value",0.809 (active)
same,normalized growth,"locus YCL016C, strain dcc1, stronger effect = lower value",0.781 (active)
same,normalized growth,"locus YCL029C, strain bik1, stronger effect = lower value",0.753 (active)
same,normalized growth,"locus YCL061C, strain MRC1, stronger effect = lower value",0.833 (active)
same,normalized growth,"locus YCL069W, strain vba3, stronger effect = lower value",0.863 (active)
same,normalized growth,"locus YCR088W, strain abp1, stronger effect = lower value",0.926 (inactive)
same,normalized growth,"locus YDL005C, strain med2, stronger effect = lower value",0.919 (inactive)
same,normalized growth,"locus YDL035C, strain GPR1, stronger effect = lower value",0.656 (active)
same,normalized growth,"locus YDL040C, strain nat1, stronger effect = lower value",0.923 (active)
same,normalized growth,"locus YDL074C, strain BRE1, stronger effect = lower value",0.452 (active)
same,normalized growth,"locus YDL101C, strain DUN1, stronger effect = lower value",0.655 (active)
same,normalized growth,"locus YDL185W, strain tfp1, stronger effect = lower value",0.907 (inactive)
same,normalized growth,"locus YDL192W, strain arf1, stronger effect = lower value",0.685 (active)
same,normalized growth,"locus YDR001C, strain nth1, stronger effect = lower value",0.923 (inactive)
same,normalized growth,"locus YDR069C, strain doa4, stronger effect = lower value",0.926 (inactive)
same,normalized growth,"locus YDR101C, strain arx1, stronger effect = lower value",0.884 (active)
same,normalized growth,"locus YDR137W, strain rgp1, stronger effect = lower value",0.53 (active)
same,normalized growth,"locus YDR159W, strain sac3, stronger effect = lower value",0.998 (inactive)
same,normalized growth,"locus YDR162C, strain NBP2, stronger effect = lower value",0.274 (active)
same,normalized growth,"locus YDR195W, strain ref2",1.3 [resistant] (active)
same,normalized growth,"locus YDR297W, strain sur2, stronger effect = lower value",0.899 (active)
same,normalized growth,"locus YDR318W, strain mcm21, stronger effect = lower value",0.792 (active)
same,normalized growth,"locus YDR334W, strain swr1, stronger effect = lower value",0.943 (inactive)
same,normalized growth,"locus YDR335W, strain msn5, stronger effect = lower value",0.902 (active)
same,normalized growth,"locus YDR388W, stronger effect = lower value",0.807 (active)
same,normalized growth,"locus YDR392W, strain spt3, stronger effect = lower value",0.406 (active)
same,normalized growth,"locus YDR502C, strain sam2, stronger effect = lower value",0.757 (active)
same,normalized growth,"locus YEL003W, strain gim4, stronger effect = lower value",0.79 (active)
same,normalized growth,"locus YEL037C, strain rad23, stronger effect = lower value",0.904 (active)
same,normalized growth,"locus YEL061C, strain CIN8 (second series), stronger effect = lower value",0.904 (active)
same,normalized growth,"locus YEL061C, strain CIN8, stronger effect = lower value",0.672 (active)
same,normalized growth,"locus YER015W, strain faa2, stronger effect = lower value",0.904 (active)
same,normalized growth,"locus YER016W, strain bim1, stronger effect = lower value",0.918 (active)
same,normalized growth,"locus YER110C, stronger effect = lower value",0.927 (inactive)
same,normalized growth,"locus YER111C, strain swi4, stronger effect = lower value",0.881 (active)
same,normalized growth,"locus YER155C, strain BEM2 (second series), stronger effect = lower value",0.283 (active)
same,normalized growth,"locus YER155C, strain BEM2, stronger effect = lower value",0.734 (active)
same,normalized growth,"locus YER167W, strain BCK2, stronger effect = lower value",0.739 (active)
same,normalized growth,"locus YFR010W, strain ubp6, stronger effect = lower value",0.911 (inactive)
same,normalized growth,"locus YGL078C, strain dbp3, stronger effect = lower value",0.933 (inactive)
same,normalized growth,"locus YGL086W, strain mad1, stronger effect = lower value",0.762 (active)
same,normalized growth,"locus YGL167C, strain pmr1, stronger effect = lower value",0.894 (active)
same,normalized growth,"locus YGL173C, strain kem1, stronger effect = lower value",0.798 (active)
same,normalized growth,"locus YGL227W, strain vid30, stronger effect = lower value",0.92 (inactive)
same,normalized growth,"locus YGL240W, strain doc1, stronger effect = lower value",0.756 (active)
same,normalized growth,"locus YGL248W, strain PDE1, stronger effect = lower value",0.636 (active)
same,normalized growth,"locus YGL253W, strain hxk2, stronger effect = lower value",0.681 (active)
same,normalized growth,"locus YGR135W, strain pre9, stronger effect = lower value",0.747 (active)
same,normalized growth,"locus YGR252W, strain gcn5, stronger effect = lower value",0.824 (inactive)
same,normalized growth,"locus YHR013C, strain ard1, stronger effect = lower value",0.771 (active)
same,normalized growth,"locus YHR027C, strain rpn1, stronger effect = lower value",0.916 (active)
same,normalized growth,"locus YHR030C, strain SLT2, stronger effect = lower value",0.398 (active) and 0.992 (inactive)
same,normalized growth,"locus YHR079C, strain IRE1 (second series), stronger effect = lower value",0.887 (active)
same,normalized growth,"locus YHR079C, strain IRE1, stronger effect = lower value",1 (inactive)
same,normalized growth,"locus YHR094C, strain hxt1, stronger effect = lower value",0.939 (inactive)
same,normalized growth,"locus YHR129C, strain ARP1, stronger effect = lower value",0.661 (active)
same,normalized growth,"locus YHR142W, strain chs7, stronger effect = lower value",0.584 (active)
same,normalized growth,"locus YHR200W, strain rpn10, stronger effect = lower value",0.868 (active)
same,normalized growth,"locus YIL066C, strain RNR3, stronger effect = lower value",0.55 (active)
same,normalized growth,"locus YIL073C, strain SPO22, stronger effect = lower value",0.66 (active)
same,normalized growth,"locus YIL125W, strain kgd1, stronger effect = lower value",0.949 (inactive)
same,normalized growth,"locus YIR030C, strain dcg1, stronger effect = lower value",0.804 (active)
same,normalized growth,"locus YJL092W, strain hpr5, stronger effect = lower value",0.884 (active)
same,normalized growth,"locus YJL095W, strain BCK1 (second series), stronger effect = lower value",0.707 (active)
same,normalized growth,"locus YJL095W, strain BCK1, stronger effect = lower value",0.277 (active) and 0.975 (inactive)
same,normalized growth,"locus YJL115W, strain asf1, stronger effect = lower value",0.915 (inactive)
same,normalized growth,"locus YJL129C, strain trk1, stronger effect = lower value",0.916 (inactive)
same,normalized growth,"locus YJL134W, strain LCB3, stronger effect = lower value",0.928 (inactive)
same,normalized growth,"locus YJL154C, strain vps35, stronger effect = lower value",0.938 (inactive)
same,normalized growth,"locus YJL164C, strain tpk1, stronger effect = lower value",0.754 (active)
same,normalized growth,"locus YJL166W, strain qcr8, stronger effect = lower value",0.771 (active)
same,normalized growth,"locus YJL168C, strain set2, stronger effect = lower value",0.922 (active)
same,normalized growth,"locus YJL187C, strain SWE1 (second series), stronger effect = lower value",0.668 (active)
same,normalized growth,"locus YJL187C, strain SWE1, stronger effect = lower value",0.9 (active)
same,normalized growth,"locus YJR043C, strain POL32, stronger effect = lower value",0.724 (active)
